An excerpt weighted towards active compounds, which were near 4.7% of everything screened.
TRHR enhancer = qHTS for Small Molecule Agonists and Allosteric Enhancers of Human TRH Receptor: Primary Screen for Enhancers. TRHR cells, fluo-8 calcium fluorescence, EC20 TRH enhancement. enhancement, % at 2 µM. actives 0.66% (n = 360,000). AID 493056, 2011; in the data active = enhancement above about 30%
Target sequence (P34981 whole entry, looked up): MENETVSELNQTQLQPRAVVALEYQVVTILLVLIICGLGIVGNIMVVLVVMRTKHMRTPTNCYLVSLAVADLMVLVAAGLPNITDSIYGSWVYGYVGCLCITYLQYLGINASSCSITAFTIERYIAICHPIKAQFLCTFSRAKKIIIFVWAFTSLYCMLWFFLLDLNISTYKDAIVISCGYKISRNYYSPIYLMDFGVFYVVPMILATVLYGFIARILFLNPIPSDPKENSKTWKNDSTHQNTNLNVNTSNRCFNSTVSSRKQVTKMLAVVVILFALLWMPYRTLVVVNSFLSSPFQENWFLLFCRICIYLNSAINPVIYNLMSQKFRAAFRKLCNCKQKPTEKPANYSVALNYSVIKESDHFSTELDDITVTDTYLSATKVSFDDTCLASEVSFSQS
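Enhancer read-out: after compound pinning and an initial kinetic agonist-mode read, an EC20 of TRH (10 nM final) was injected and fluo-8 calcium signal (Ex 480/Em 530) followed at 1 s/cycle for 100 cycles in TRHR-expressing cells.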
D1 agonist = Allosteric Agonists of the Human D1 Dopamine Receptor: qHTS; actives 1% (n = 360,000); AID 504660, 2011; activation, % at 2 µM; HEK293 T-REx D1 cells, calcium flux, agonist mode; D(1A) dopamine receptor (Homo sapiens), P21728
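Tetracycline-induced HEK293 TREx D1 cells, force-coupled to calcium signalling, were dye-loaded with a no-wash calcium kit. Compound was pin-added after a 10 s baseline. Fluorescence was read kinetically at 1 cycle/s for 180 s, with calcium rises flagged as agonism.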
TRHR agonist = qHTS for Small Molecule Agonists and Allosteric Enhancers of Human TRH Receptor: Primary Screen for Agonists. Thyrotropin-releasing hormone receptor (Homo sapiens), P34981. TRHR cells, calcium flux fluo-8, FDSS agonist mode. activation, % at 2 µM. actives 0.18% (n = 360,000). AID 493084, 2011
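In this calcium-flux screen, cells bearing human TRHR are dye-loaded with fluo-8, baselined for 10 cycles, then exposed to library compounds; positive kinetic calcium responses during the agonist phase mark hits, with TRH as control.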
D1 antagonist = Antagonist of Human D 1 Dopamine Receptor: qHTS; activity change, negative = inhibition, % at 10 µM; HEK293 TREx D1 cells, calcium flux, dopamine EC80; stronger effect = lower value; AID 504652, 2011; actives 3.2% (n = 360,000); D(1A) dopamine receptor (Homo sapiens), P21728; in the data active = activity change below about -30%
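Calcium flux readout: force-coupled, inducible Hek293 Trex D1 line, cells induced overnight at 30 C with tetracycline, dye-loaded 30–90 min at RT. Antagonism scored against EC80 dopamine challenge given 180 s after compound.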
D1 potentiator = Potentiators of Human D1 Dopamine Receptor: qHTS. actives 0.036% (n = 360,000). D(1A) dopamine receptor (Homo sapiens), P21728. potentiation, % at 10 µM. HEK293 TREx D1 cells, calcium flux, dopamine EC20 potentiation. AID 504651, 2011; in the data active = potentiation above about 30%
Large screens that a line does not name were inactive; ! = a repeat was not active. Cut-off read from the data, not from the text of the source, unless noted: active = activation above about 30%; inactive = the rest.

COc1ccc(C)cc1NC(=O)Nc1ccccc1	none
CCNC(=O)COC(=O)c1[nH]c(C)c(C(=O)OC)c1C	none
Clc1cccc(-c2nc3ccccn3c2Nc2ccc3c(c2)OCCO3)c1	none
COc1cccc(/C=N/N2CCOCC2)c1O	none
CCCn1ccc2c(OCC(=O)NCc3ccccc3Cl)cccc2c1=O	none (no result: D1 antagonist)
O=C(NCc1cccc(Cl)c1)c1c2c(nc3ccccc13)C(=O)N(C1CCCCC1)C2	none
CC1CCN(CCCNC(=O)c2cc(Sc3ccc(F)cc3)nc3ccccc23)CC1	D1 agonist 44
Cc1ccccc1C(=O)Nc1cccc(OCc2cc(=O)n3c4c(sc3n2)CCCC4)c1	TRHR enhancer 32
O=C(c1ccccc1Br)N1CCC(c2nc3ccccc3o2)CC1	none
COC(=O)C1=C(N)Oc2cc(C)n(C)c(=O)c2C1c1ccc(Cl)c(Cl)c1 (configuration not stated)	D1 antagonist -33
COc1cccc(NC(=O)CCN2CCN(c3ccccc3F)CC2)c1	none
O=C(Cn1cc(C(F)(F)F)ccc1=O)NC1CCCC1	D1 antagonist -44.5
Cc1cnc(NC(=O)CSc2ncc(-c3ccccc3)n2Cc2ccco2)s1	D1 agonist 79, D1 antagonist -32
O=C(CCS(=O)(=O)c1ccccc1)N(Cc1cccnc1)c1nc2c(Cl)cccc2s1	none
O=C(NC1=NCCS1)c1sc2cc(Cl)cc(Cl)c2c1Cl	D1 antagonist -33.7
CCOC(=O)CN1C(=O)C(=O)N(Cc2cccc(C)c2)C1=O	D1 agonist 33
CCOc1ccc(-c2nnc(SCC(=O)NCc3ccc(Cl)cc3)o2)cc1	none
O=C1C2C3C=CC(C3)C2C(=O)N1CCCCCCN1C(=O)C2C3C=CC(C3)C2C1=O (configuration not stated)	TRHR enhancer 32
COc1ccc(C(=O)Nc2ccc(C(=O)OCc3cc(=O)n4nc(C(C)C)sc4n3)cc2)cc1	none
Cc1ccccc1-c1nc(CS(=O)CC(=O)NCCc2ccc(Cl)cc2)c(C)o1 (configuration not stated)	D1 agonist 33.6!, D1 antagonist -65.3!
CN1/C(=C\C=C2/C(=O)Oc3ccccc3C2=O)C(C)(C)c2ccccc21	D1 agonist 545, TRHR agonist 217
CCOc1ccc(CCNC(=O)c2cc3n(n2)CCCN(Cc2ccc(C)cc2)C3=O)cc1OCC	none
Cc1cccc(N/C=C(\[N+](=O)[O-])S(=O)(=O)c2ccccc2)c1	none
Cc1ccc(-c2csc(NC(=O)/C=C/c3cccs3)n2)cc1C	D1 antagonist -79
Cc1cccc(C)c1OCCn1nnc2ccccc21	D1 antagonist -41.5
COc1cccc(NC(=O)COc2cccc(-n3cnnn3)c2)c1	none
COCCN(Cc1cc2cc(C)c(C)cc2nc1Cl)C(=O)Nc1ccccc1	none
O=C(CSC1CC(=O)N(CCc2ccccc2)C1=O)Nc1cccc(Cl)c1 (configuration not stated)	D1 agonist 33
CN(C)CCCN(C(=O)COc1ccccc1)c1nc2c(F)cccc2s1	TRHR enhancer 32
Cc1ccc(CN(Cc2ccco2)C(=O)c2ccccc2Cl)o1	none
CC(C)C(=O)NNC(=O)CSc1nc(C2CCCCC2)nc2ccccc12	none
COc1ccc(Cn2c(=O)c3c(nc(NCCO)n3C)n(C)c2=O)cc1	D1 antagonist -33
O=C(COC(=O)c1cccs1)NC1CCCC1	none
CCOc1ccc(CN2C(=O)c3ccccc3Sc3ccc(C(=O)NCCCN4CCOCC4)cc32)cc1	D1 agonist 30.2!
Cc1ccc(/C=C(\C#N)C(=O)Nc2cccc(Br)c2)o1	none
O=C(NCC1CCN(Cc2cccc(Cl)c2)CC1)Nc1cc(Cl)ccc1Cl	none
CCCCCCc1cc2cc(-c3nnc(-c4cccc(Cl)c4)o3)c(=O)oc2cc1O	D1 agonist 129, TRHR agonist 72
CCCCn1nc2cc(C(=O)NCCc3cccs3)ccc2c1OCC	D1 antagonist -67
Cc1ccc2nc(Cl)c(CNCc3ccccc3)cc2c1	D1 antagonist -35.4
CC(C)(C)C1CCc2onc(C(=O)Nc3sc4c(c3C(N)=O)CCCC4)c2C1 (configuration not stated)	none
CC(=O)Nc1cc(C(=O)NCc2ccc(C)cc2)ccc1S(=O)(=O)c1ccc(Cl)cc1	none
COc1ccccc1OCCSc1nc(N)cc(N)n1	D1 antagonist -84
CCOC(=O)CN(Cc1sccc1C)C(=O)Nc1cccc(OC)c1	D1 antagonist -37
Cc1ccc(CNC(=O)c2cnc(N(C)C)nc2)cc1	D1 antagonist -41.6
O=C(Nc1nc2ccccc2s1)c1cccc(S(=O)(=O)N2CCc3ccccc32)c1	none
COc1ccc(-c2cc3ccc(O)c(CN4CCCC(C)C4)c3oc2=O)cc1OC (configuration not stated)	TRHR agonist 31.9
Cc1cc(C(=O)NCc2ccccc2)c2c(C)nn(-c3cccc(F)c3)c2n1	none
CCN(c1ccccc1)S(=O)(=O)c1ccc(NC(=O)c2cc(=O)c3cc(C)c(C)cc3o2)cc1	none
Cc1ccc2c(c1)N(C(=O)CCC(=O)N1CCN(c3ccccc3)CC1)CCO2	D1 antagonist -50
O=C(Nc1nc(-c2ccccc2Cl)cs1)c1cccnc1	D1 antagonist -41
Cc1csc(NC(=O)c2cc3c(s2)CCCCC3)n1	none
Cc1ccc2cccc(OCCOCCOc3ccccc3Br)c2n1	none
COc1ccc(CCNC(=O)CCS(=O)(=O)c2ccc3c(c2)NC(=O)CS3)cc1OC	none
COC(=O)c1cc2oc3ccccc3c2n1Cc1c(F)cccc1Cl	none
COc1cc(/C=C/C(=O)c2ccc(F)cc2)cc(OC)c1OC	none
CC(=O)N1CCSc2ccc(S(=O)(=O)NCc3ccccc3)cc21	none
Cc1cccc(C)c1NC(=O)CN(C)CC(=O)Nc1cc(Cl)ccc1C#N	TRHR enhancer 34
CCn1c(CNC(=O)c2ccc(OC)cc2)nnc1SCC(=O)Nc1cccc(C)c1	none
